SMILES strings stand for the structures. Out of some 1,200 compounds screened, about 85 (7%) were called active. Where a call stands in place of a potency, no number is given. Calls follow the shape of the full dose curve. The sample as a whole holds a higher share of actives than the screen did.
Potency is read from the fitted curve at half-maximal effect.

For the experiment, the target named is Beta-2 adrenergic receptor (Homo sapiens) (UniProt P07550). As to the kind of experiment: qHTS assay of beta-arrestin-biased ligands of beta2-adrenergic receptor: Hit Validation with GloSensor. Conditions: W9-Glo22F cells, GloSensor cAMP luminescence, beta2AR agonism; activation: at 46.1 µM (top of the series). The method, boiled down: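 W9-Glo22F cells plated and incubated overnight at 37 deg C, 5% CO2, then compounds pinned in. GloSensor reagent added, 10 min at room temperature, luminescence read.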
Chain of Beta-2 adrenergic receptor (Homo sapiens) (P07550 whole entry, looked up): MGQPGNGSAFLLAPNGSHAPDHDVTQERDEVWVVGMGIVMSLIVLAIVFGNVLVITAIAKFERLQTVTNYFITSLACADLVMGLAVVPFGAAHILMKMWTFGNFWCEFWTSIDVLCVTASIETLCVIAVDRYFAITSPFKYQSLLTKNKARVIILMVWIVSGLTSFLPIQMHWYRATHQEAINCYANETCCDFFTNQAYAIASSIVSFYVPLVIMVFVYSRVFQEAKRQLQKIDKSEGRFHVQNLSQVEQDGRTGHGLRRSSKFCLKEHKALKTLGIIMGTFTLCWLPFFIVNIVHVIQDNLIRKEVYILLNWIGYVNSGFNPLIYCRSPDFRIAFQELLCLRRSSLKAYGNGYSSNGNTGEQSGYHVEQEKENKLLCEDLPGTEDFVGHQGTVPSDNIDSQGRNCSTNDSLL
(In general: Quantitative high-throughput screening tests each substance at several concentrations.)
As to `Cc1nc2ccc(NC(=O)CS(=O)(=O)c3ccc(F)cc3)cc2s1`, the Potency entry is “inactive”.

As to `Cc1[nH]c2ccccc2c1C(=O)C(C)OC(=O)c1ccc(NC(=O)CC#N)cc1` (configuration not stated), the Potency result is “inactive”.

For the compound `CC(C)C(=O)N1CCC2(CC1)Oc1ccc(Cl)cc1C(=O)C21CC(c2ccccc2)=NO1` (configuration not stated), the Potency result was “inactive”.

For `C[C@H](C(=O)CC(=O)OC(C)(C)C)[C@H](O)c1ccccc1`, the Potency result was “inactive”.

As for `NS(=O)(=O)c1ccc(CCNC(=O)CSc2ccc(Cl)cc2)cc1`, the Potency entry is “inactive”.

For `COc1cc(C(c2nnnn2C(C)(C)C)N2CCN(C)CC2)cc(OC)c1OC` (configuration not stated), the Potency result was “inactive”.

`O=C(Nc1ccccc1)N1CCCC(c2nc(-c3cccs3)no2)C1` (configuration not stated): the Potency result is “inactive”.

For `C/C(=N\NC(=S)NC1CCCCC1)c1cccs1`, the Potency entry is “inactive”.

`C[C@H](NC(=O)c1ccccc1)C(=O)Nc1nc(-c2ccccn2)cs1`: the Potency entry was “inactive”.

In the case of `CC(C)Oc1ccc(/C=N/NC(N)=S)cc1`, the Potency entry is “inactive”.

For `CCCOCc1ccc(O)c2ncccc12`, the Potency result was “inactive”.

Turning to `O=C(Nc1ccc(Nc2ccccc2)cc1)c1cc([N+](=O)[O-])ccc1Cl`, the Potency entry was “inactive”.

As for `Cn1c(-c2csc(-c3ccccc3)n2)n[nH]c1=S`, the Potency is 20.6 µM (active).

Regarding `CC(CCc1ccccc1)NCC(O)c1cccc([N+](=O)[O-])c1` (configuration not stated), the Potency is 0.0206 µM (active).

For the compound `C/C(=N\NC(=S)NC1CCCCC1)c1ccc(C)o1`, the Potency result was “inactive”.

For `COc1ccccc1N1CCN(C(=O)c2cc3ccccc3[nH]2)CC1`, the Potency result was “inactive”.

With `CN(C(=O)CSc1ccncc1)C1CCCN(Cc2ccccc2F)C1` (configuration not stated), the Potency entry was “inactive”.

Regarding `COc1ccc(NC(=S)N2CCc3ccccc3C2)cc1`, the Potency result was “inactive”.

With `S=C(Nc1nc2c(s1)CCCC2)NC1CC1`, the Potency result was “inactive”.

Take `Fc1ccccc1/C=N/n1cc(-c2ccccc2)[nH]c1=S`: the Potency entry is “inactive”.

`C=CCOc1ccc2ccccc2c1CNn1c(C)n[nH]c1=S`: the Potency was 8.2 µM (active).

Consider `COc1ccc(/C=N/Nc2nncc3ccccc23)c(OC)c1`, for which the Potency entry was “inactive”.

In the case of `Cc1cc(/C=N/NC(N)=S)c(C)n1-c1ccc(Cl)cc1`, the Potency result is “inactive”.

For `O=C(Nc1ccc(Cl)cc1)/C(=C/c1cccc(O)c1)c1nc2ccccc2s1`, the Potency result is “inactive”.

`Cc1ccc(/C(=N/Nc2ncnc3ccccc23)C(=O)O)cc1`: the Potency entry is “inactive”.

As to `CC/C(=N\NC(=S)NC(C)C)c1ccc(OC)c(OC)c1`, the Potency is 23.1 µM (active).

For the compound `COCCNC(=S)N/N=C(\C)c1ccccc1F`, the Potency is 29.1 µM (active).

Take `O=C(/C=C/c1ccc(F)cc1)NC(=S)N1CCN(Cc2ccccc2)CC1`: the Potency result was “inactive”.

On to `Cc1cccnc1NCc1ccc(O)c2ncccc12`, for which the Potency entry is “inactive”.

As for `S=c1nc2ccccc2c2nc(-c3ccccc3)[nH]n12`, the Potency was 18.4 µM (active).

Turning to `COc1ccccc1NC(=O)COC(=O)c1ccc2ccccc2n1`, the Potency entry is “inactive”.

For `Nc1c(Cl)ncnc1N/N=C/c1ccc2ccccc2n1`, the Potency entry was “inactive”.

(Values after PubChem BioAssay AID588790 (National Center for Advancing Translational Sciences (NCATS), 2011).)
